High-throughput results from PubChem BioAssay.
Sampled rows, rich in hits. Any-hit rate of the full collection: about 19%.
HT1080NT lethal – kills 2HG-producing HT-1080-NT fibrosarcoma cells; HT-1080-NT fibrosarcoma viability, CellTiter-Glo ATP luminescence, 48 h; Potency, µM (top dose mostly 46.1 µM), for inactives: at the highest dose activity, negative = less viability, actives largely listed as cytotoxic; actives 1.6% (n = 360,000); AID 686970;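 note: NT is the 2HG producing partner of a matched IDH1 knockdown line; potency is the fitted concentration of half-maximal effect; 0% = DMSO-treated cells and -100% = media-only wells without cells; nearly all actives have a fitted effect of over 55% in size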
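750 cells/well, RPMI + 5% FBS; 2 h settle, compound pin-transfer, 48 h at 37 degrees C. CellTiter-Glo 10 min RT, luminescence. Normalized to DMSO and media-only wells.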
DT40 TDP1 no CPT – qHTS for Inhibitors of human tyrosyl-DNA phosphodiesterase 1 (TDP1): qHTS in cells in absence of CPT; DT40 Tdp1-/- hTDP1 cells, no CPT, ATP luminescence, 48 h; Potency, µM (doses to about 46.2 µM), inactives show at the highest dose activity change, negative = growth inhibition, actives largely listed as inhibitors; actives 15% (n = 420,000); AID 686978, 2013; note: potency is the fitted concentration of half-maximal effect; nearly all actives have a fitted effect of over 55% in size
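Chicken DT40 Tdp1-/- cells complemented with human TDP1, screened without camptothecin (DMSO vehicle only), 400 cells/well. Compounds pin-transferred, cells incubated at 37 °C for at least 48 hr. Growth read as ATP-dependent luminescence (CellTiter-Glo, 30 min at RT).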
IL1B secr inh – inflammasome signaling inhibition, IL-1 beta readout; THP-1 LPS/ATP IL-1B secretion, AlphaLISA, 16 h; active compounds read low; activity change, % at 57.5 µM; actives 4.7% (n = 360,000); in the data active = activity change below about -50%; inconclusive = mostly about -30% to -49%
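THP-1 cells pretreated 1 hr with compounds (up to 57.5 uM final), then stimulated with LPS (250 ng/mL final) plus ATP (1.25 mM final); secreted IL-1B measured by AlphaLISA after 16 hr, decreased signal indicating inhibition.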
HT1080 IDH1KD tx – HT-1080 IDH1 knockdown cell toxicity (counter line) | AID 686971 | Potency, µM (series often up to 46.1 µM), inactives show at the highest dose activity, negative = toxicity, usual class: cytotoxic | HT-1080 IDH1 knockdown viability, ATP luminescence, 48 h | actives 2% (n = 360,000);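 note: potency is the fitted concentration of half-maximal effect; 0% = DMSO wells and -100% = cell-free medium wells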
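IDH1KD HT-1080 cells, 750/well, RPMI + 5% FBS; compound pinned after 2 h settling; 48 h, 37 °C; CellTiter-Glo luminescence; % activity normalised to DMSO and no-cell wells; curves fitted, classed by r2 and efficacy.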
TDP1 cell CPT – DT40-hTDP1 cell growth loss with CPT; chicken DT40 Tdp1-/-;hTDP1 cells + 20 nM CPT, ATP luminescence, 48 h; Potency, µM (titrated, usually from 46.2 µM), inactives show at the highest dose activity change, negative = growth inhibition, actives largely listed as inhibitors; actives 12% (n = 420,000); note: potency is the fitted concentration of half-maximal effect; nearly all actives have a fitted effect of over 55% in size
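Cell growth measured by CellTiter-Glo luminescence after a minimum 48 h, 37 C compound exposure with 20 nM CPT in Tdp1-knockout DT40 cells stably expressing hTDP1, seeded 400/well; qHTS titration format.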
* marks the source's active call; other numbers are inactive results; ? = inconclusive; . = no result given. Unless noted, calls come from the whole dose curve; as a rule, active = well fitted curve in the direction sought with a large enough effect; inconclusive = small, poorly fitted or top-dose-only effect, or another doubt; inactive = no such curve, though single readings can be large; an effect the other way counts as inactive or inconclusive. Unless noted, % is set by controls: 0 for no effect and ±100 for the full control effect.

SMILES	HT1080NT lethal	DT40 TDP1 no CPT	IL1B secr inh	HT1080 IDH1KD tx	TDP1 cell CPT
CCOc1c(CNCCN2CCOCC2)cccc1OC	14%	0%	-3	9%	1%
Cc1ccc([C@@]2(OC(=O)c3ccccc3)C(=O)N(C(=O)OC(C)(C)C)c3ccccc32)cc1	21%	-25%	61	8%	-23%
CC(C)C[C@@H](CN1CCC[C@@H]1CN1C(=S)NC[C@@H]1Cc1ccc(O)cc1)N1C[C@H](Cc2ccc(O)cc2)N(CC2CCCCCC2)C1=S	?	16µM*	-82*	18µM*	18µM*
COc1ccc(N(C)S(=O)(=O)c2cccc(C(=O)OCC(=O)c3c(N)n(C)c(=O)n(C)c3=O)c2)cc1	-13%	13µM*	-4	-2%	23µM*
CC(=O)Nc1ccc(NC(=O)C(=O)NCC(c2ccco2)N2CCc3ccccc3C2)cc1 (configuration not stated)	?	21µM*	-3	?	16µM*
CN(Cc1c(F)cccc1Cl)C(=O)c1cccc(S(=O)(=O)N2CCN(Cc3ccccc3)CC2)c1	-4%	?	-27	-2%	21µM*
Cc1cc(C)c2c(=O)[nH]c(SCC(=O)c3ccc(F)c(C)c3)nc2n1	20%	-17%	11	11%	4%
Nc1nnc(CC(=O)N/N=C\c2cc([N+](=O)[O-])ccc2O)s1	-20%	?	24	?	13%
COc1ccc(NC(=O)CNC(c2ccccc2)c2ccccc2)cc1	-3%	26µM*	16	0%	?
Nc1nc2c(ncn2[C@@H]2O[C@H](CNS(=O)(=O)C3CC3)[C@@H](O)[C@H]2O)c(=O)[nH]1	19%	0%	11	8%	4%
CC(C)N(Cc1ccccc1)CC(O)COc1ccc(S(=O)(=O)N2CCOCC2)cc1Cl (configuration not stated)	-27%	-27%	-11	-11%	-26%
CCc1c(C)c2cc(Cl)c(O)c(CN3CCCC3)c2oc1=O	6%	-17%	9	2%	-27%
Cn1c(=O)n(C)c2cc(NC(=O)C(F)(F)F)ccc21	3%	-4%	-10	-1%	-1%
Cc1ccc(/C=C2\SC(=S)N(CCC(=O)NNC(=O)c3cccnc3)C2=O)cc1	2%	9.2µM*	-5	1%	16µM*
O=C1C(=C(c2ccccc2)N2CCOCC2)Cc2ccccc21	15µM*	0.82µM*	-104*	4.6µM*	1.2µM*
CCc1ccc(-c2cc(C)no2)cc1S(=O)(=O)N1CCN(c2ccccc2F)CC1	-1%	-10%	7	2%	?
COc1cccc(OC)c1C(=O)NCCOc1cc(C)cc(C)c1	0%	?	3	2%	-2%
Cc1ccc2c(C)c(C(=O)N(Cc3ccc(N(C)C)cc3)Cc3ccco3)oc2c1C	.	13µM*	.	.	?
COc1cc(NC(=O)CNS(=O)(=O)c2cccs2)cc(OC)c1OC	.	-22%	.	.	-3%
O=C(O)/C=C/C(=O)N(CC1CCCO1)C1CC(=O)N(c2c(Cl)cccc2Cl)C1=O (configuration not stated)	-12%	-3%	-3	-9%	0%
O=C(CN(Cc1ccccc1F)C(=O)Cn1nnc(-c2cccs2)n1)NCC1CCCO1 (configuration not stated)	-3%	-14%	-4	-1%	-13%
CCN(CC)S(=O)(=O)c1ccc2c(c1)nc(CCC(=O)Nc1ccccc1Cc1ccccc1)n2CC	-8%	23µM*	-14	-27%	21µM*
COc1ccc(-c2cc(C(=O)N3CCN(c4ccccc4)CC3)c3ccccc3n2)cc1OC	-14%	16µM*	-20	-16%	?
CC(=O)Nc1ccc(NC(=O)CCS(=O)(=O)c2ccc3c(c2)CC(=O)N3C)cc1	.	-9%	.	.	-2%
